According to ChEMBL document CHEMBL1157539, “Thousands of chemical starting points for antimalarial lead identification” (Nature, 2010):

Key:
Type in all cases: functional
Plasmodium falciparum [1] = assay: GSK_TCMDC: Inhibition of Plasmodium falciparum 3D7 in whole red blood cells, using parasite LDH activity as an index of growth. Test compounds present at 2uM
Plasmodium falciparum [2] = assay: GSK_TCMDC: Inhibition of Plasmodium falciparum Dd2 in whole red blood cells, using parasite LDH activity as an index of growth. Test compounds present at 2uM
HepG2 = assay: GSK_TCMDC: Percent inhibition of human HepG2 cell line. Test compounds present at 10uM.

| Structure (SMILES) | Inhibition (Plasmodium falciparum [1]) [%] | Inhibition (Plasmodium falciparum [2]) [%] | Inhibition (HepG2) [%] |
| --- | --- | --- | --- |
| Cc1ccc2[nH]c(-c3ccccc3Nc3ccnc4cc(-c5nccs5)ccc34)nc2c1.Cl | 100 | 100 | 40 |
| CC(=O)Nc1ccc(C(=O)Nc2cccc(-c3cccc(-c4nc5cc(C(F)(F)F)ccc5[nH]4)c3)c2)cn1 | 100 | 97 | 8 |
| N#Cc1ccc(N2CCN(Cc3ccc(-c4ccc(-c5nc6cc(C(F)(F)F)ccc6[nH]5)cc4)cc3)CC2)nc1.O=C(O)C(F)(F)F | 100 | 90 | 19 |
| CN1CCCc2cc(NC(=O)C=Cc3ccc(-c4ccc(F)cc4F)o3)ccc2C1.O=C(O)C(F)(F)F | 90 | 27 | 5 |
| Cl.NC1=NC2(CCCC2)C(c2ccc(Cl)c(Cl)c2)C(N)=N1 (stereo not given) | 92 | 3 | 7 |
| O=C(Nc1cccc2ccccc12)N1CCC(NS(=O)(=O)c2cccc(C(F)(F)F)c2)CC1 | 95 | 1 | 0 |
| CC(C)n1nc(C(=O)N2CCN(c3ccccc3)CC2)c2ccccc2c1=O | 96 | 3 | 34 |
| Cc1cccc2nc(-c3ccc(-c4ccc(CN5CCCCC5)cc4)s3)[nH]c12.O=C(O)C(F)(F)F | 99 | 87 | 16 |
| COc1cc(OC)nc(C(Sc2ccc(NC(=O)c3cccs3)cc2)c2ccccc2)n1 (stereo not given) | 97 | 96 | 7 |
| Cc1cc(N[C@@H](Cc2ccccc2)C(=O)NCCc2ccccc2)nc(NCC2CCCCC2)n1.O=C(O)C(F)(F)F | 100 | 95 | 24 |
| CC1(CCN2CCC(c3c[nH]c4cnccc34)CC2)CCCc2c(Br)cccc2C1=O.Cl (stereo not given) | 100 | 66 | 14 |
| COc1ccccc1C(C)NCC(=O)Nc1ccccc1Sc1ccccc1 (stereo not given) | 89 | 7 | 0 |
| COc1ccc(-c2ccc(CN(C)C3CCC(NC(=O)c4cc5ccccc5[nH]4)CC3)cc2)cn1 (stereo not given) | 88 | 2 | 31 |
| COc1ccc(CN2CCC(NCc3ccc(C(F)(F)F)cc3)CC2)cc1.O=C(O)C(F)(F)F | 97 | 0 | 37 |
| Br.Oc1ccc(CCNCCCCCCNCCCc2ccc(Cl)cc2)cc1O | 87 | 3 | 13 |
| CCC(=O)Nc1ccc(Nc2nc(C)cc(N3CCCC3)n2)cc1 | 91 | 2 | 34 |
| O=C(NCc1cccc(F)c1)Nc1ccc(-c2cccc(-c3nc4cc(F)ccc4[nH]3)c2)cc1 | 88 | 2 | 31 |
| O=C(NCc1ccccc1)OC1CNCCC1c1ccc(C(O)Cc2ccccc2)cc1.O=C(O)C(F)(F)F (stereo not given) | 87 | 5 | 8 |
| CN1CCN(S(=O)(=O)c2cccc(Nc3nccc(N(C)c4ccc5c(c4)nc(NC(=O)c4cccs4)n5C)n3)c2)CC1 | 99 | 59 | 25 |
| COc1cc(CCNc2nc(NCc3cccc4ccccc34)nc(N3CCC(N)CC3)n2)ccc1O.O=C(O)C(F)(F)F | 100 | 59 | 16 |
| COc1cc(C2C(Oc3ccccc3)C(=O)N2Cc2ccc(F)cc2)cc(OC)c1OC (stereo not given) | 100 | 97 | 0 |
| COc1cccc(Nc2nc(C)cc(NC3CCN(Cc4ccccc4)CC3)n2)c1 | 100 | 46 | 15 |
| CC(C)Sc1nc2c(c(=O)n1CCc1ccccc1)C1(CCCC1)Cc1ccccc1-2 | 100 | 88 | 0 |
| O=C(Nc1ccc(C(F)(F)F)cc1)NC1CCN(CCCCCNC(=O)C2CC2c2ccc(Cl)c(Cl)c2)CC1 (stereo not given) | 100 | 45 | 41 |
| COc1cc2c(cc1OC)CN(CCc1ccc(NC(=O)c3cc4cc(Cl)ccc4[nH]3)cc1)CC2 | 90 | 6 | 3 |
| Cc1nnsc1C(=O)Nc1cccc(-c2cccc(-c3nc4ccccc4[nH]3)c2)c1 | 100 | 34 | 14 |
| CC(=O)Nc1ccc(C2NC(=O)NC(c3ccccc3)=C2c2nc3ccccc3s2)cc1 (stereo not given) | 93 | 96 | 0 |
| O=C(NCCN1Cc2ccccc2C1=O)c1ccc(Oc2ccc(C(=O)NCCN3Cc4ccccc4C3=O)cc2)cc1 | 99 | 95 | 27 |
| COc1ccc(Nc2nc(N3CCCC3)c3ccccc3n2)cc1.Cl | 100 | 98 | 40 |
| O=C(COc1ccccc1)Nn1cnc2ccccc21 | 91 | 0 | 2 |
